The text below walks through data of PubChem BioAssay.

Assay [1] is described as follows: A549 cell viability effects, profiling panel, calcein-AM fluorescence, 48 h, basal (AID 1162). Also: test concentration not given here. To be noted: higher = more signal.
Assay [2] is described as follows: adipocyte viability effects, profiling panel, cell-based, 3T3-L1 adipocytes, calcein-AM fluorescence, 48 h, basal (AID 1163). Also: test concentration not given here. Particulars: 3T3-L1 adipocytes viability, higher = more signal.
A short description of assay [3]: HepG2 cell viability effects, profiling panel, calcein-AM fluorescence, 48 h, basal (AID 1164). Also: test concentration not given here. Particulars: higher = more signal.
Assay [4] can be described thus: MM1S cell viability effects, profiling panel, calcein-AM fluorescence, 48 h, basal (AID 1165).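 Also: viability of MM1S multiple myeloma cells under basal unstimulated conditions; test concentration not given here.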 To be noted: higher = more signal.
The nature of assay [5]: basal RPMI8226 viability, no added stimulus, profiling panel, cell-based, calcein-AM fluorescence, 48 h, PK04 Diversity Set (AID 1166).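 Also: cells grown under basal conditions without added stimulus; test concentration not given here.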 To be noted: RPMI8226 myeloma viability, higher = more signal.
Assay [6] is described as follows: basal HepG2 mitochondrial membrane potential changes, profiling panel, cell-based, JC-1 fluorescence, 24 h, 100 nL compound (AID 1167). Also: test concentration not given here. To be noted: higher = more signal.
Assay [7] in a line: basal 3T3-L1 adipocyte mitochondrial potential changes, profiling panel, cell-based, JC-1 fluorescence, 3T3-L1 adipocytes, 24 h, 100 nL compound (AID 1168). Also: test concentration not given here. To be noted: JC-1 mitochondrial fluorescence, higher = more signal, called active from +8 up or from −8 down.
Assay [8] is described as follows: basal RPMI8226 mitochondrial membrane potential changes, profiling panel, cell-based, JC-1 fluorescence, 24 h, 100 nL compound (AID 1169). Also: test concentration not given here. Particulars: RPMI8226 myeloma, JC-1 mitochondrial potential fluorescence, higher = more signal.
Assay [9] can be described thus: basal MM1S mitochondrial membrane potential changes, profiling panel, cell-based, JC-1 fluorescence, 24 h, 100 nL compound (AID 1170). Also: test concentration not given here. To be noted: higher = more signal.
The nature of assay [10]: A549 lung cancer cell viability effects, profiling panel, resazurin fluorescence, 24 h, PK04 Diversity Set (AID 1171). Also: test concentration not given here. To be noted: higher = more signal, called active from +8 up or from −8 down. In general terms: Resazurin is reduced to fluorescent resorufin, in cell work by metabolically active cells.
Assay [11] in a line: HepG2 liver cancer cell viability effects, profiling panel, resazurin fluorescence, 24 h, PK04 Diversity Set (AID 1172). Also: test concentration not given here. To be noted: higher = more signal.
Assay [12] can be described thus: basal S. cerevisiae growth modulation, no modifier, primary screen, OD600, strain BY4716, 24 h, basal condition (AID 1173). To be noted: OD600, 24 h, higher = more signal, called active from +8 up or from −8 down.
Assay [13] is described as follows: MM1S myeloma cell viability, profiling panel, resazurin fluorescence, basal, 24 h, PK04 Diversity Set (AID 1174).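 Also: MM1S multiple myeloma cell line; test concentration not given here.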 Particulars: higher = more signal, called active from +8 up or from −8 down.
In assay [14] the target is Dihydroorotate dehydrogenase (quinone), mitochondrial (Plasmodium falciparum (isolate 3D7)) (UniProt Q08210). The assay can be described thus: PfDHODH enzyme inhibitors, primary screen, biochemical, C-terminal His tag, absorbance 600 nm (AID 1175).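 Also: recombinant parasite enzyme with a five histidine tag at its C terminus; test concentration not given here.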 Particulars: DCIP absorbance 600 nm, higher = more signal, called active from +8 up or from −8 down.
Sequence of Dihydroorotate dehydrogenase (quinone), mitochondrial (Plasmodium falciparum (isolate 3D7)) (Q08210 whole entry, looked up): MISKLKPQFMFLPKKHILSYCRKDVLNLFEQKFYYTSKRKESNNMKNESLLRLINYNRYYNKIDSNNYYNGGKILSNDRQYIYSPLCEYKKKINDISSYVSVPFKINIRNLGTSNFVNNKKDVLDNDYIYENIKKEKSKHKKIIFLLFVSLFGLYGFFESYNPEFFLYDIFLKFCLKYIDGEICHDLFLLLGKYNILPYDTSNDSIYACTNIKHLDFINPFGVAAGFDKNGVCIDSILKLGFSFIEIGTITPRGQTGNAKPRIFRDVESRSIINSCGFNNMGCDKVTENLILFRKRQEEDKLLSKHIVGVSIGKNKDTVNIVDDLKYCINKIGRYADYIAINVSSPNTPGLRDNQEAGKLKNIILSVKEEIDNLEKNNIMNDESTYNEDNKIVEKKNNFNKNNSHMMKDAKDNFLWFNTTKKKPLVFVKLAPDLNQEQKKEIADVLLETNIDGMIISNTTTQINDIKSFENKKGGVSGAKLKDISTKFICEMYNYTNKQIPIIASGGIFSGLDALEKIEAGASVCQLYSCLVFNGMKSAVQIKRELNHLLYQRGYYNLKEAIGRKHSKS
The nature of assay [15]: P. aeruginosa biofilm formation inhibitors, primary screen, strain PAO1, LB-PBS medium, absorbance 600 nm (AID 1176). Also: test concentration not given here. Particulars: P. aeruginosa PAO1 growth/biofilm, A600, 12 h; higher = more signal.
A short description of assay [16]: S. cerevisiae RM11-1a growth modifiers, primary screen, strain RM11-1a, OD600, basal, 24 h (AID 1177).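 Also: cultures grown under basal conditions with no added stressor; test concentration not given here.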 To be noted: OD600, 24 h, higher = more signal, called active from +8 up or from −8 down.
A short description of assay [17]: E. coli acrAB mutant growth effects, primary screen, E. coli filamentation inducers, strain DRC39, OD650, 24 h (AID 1178).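 Also: growth measured as culture turbidity by optical density at 650 nm; test concentration not given here.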 Particulars: higher = more signal, called active from +8 up or from −8 down.
Assay [18] can be described thus: E. coli acrAB mutant growth effects, primary screen, E. coli filamentation inducers, strain DRC39, OD650, 48 h (AID 1179).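 Also: screen aims at cell division blockers that make cells filament.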 To be noted: E. coli DRC39 delta-acrAB growth, higher = more signal, called active from +8 up or from −8 down.
Assay [19] can be described thus: RPMI8226 myeloma cell viability, profiling panel, resazurin fluorescence, basal, 24 h, PK04 Diversity Set (AID 1180).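 Also: RPMI8826 multiple myeloma cell line at 5000 cells per well; test concentration not given here.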 To be noted: higher = more signal.
The target of assay [20] is E3 ubiquitin-protein ligase XIAP (Homo sapiens) (UniProt P98170). The assay can be described thus: XIAP binders, primary screen, biophysical, small-molecule microarray, fluorescence 635 nm (AID 1181).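 Also: score merges 667 nm emission and signal to noise over triplicate slides.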 To be noted: small-molecule microarray binding, higher = more signal.
Sequence of E3 ubiquitin-protein ligase XIAP (Homo sapiens) (P98170 whole entry, looked up): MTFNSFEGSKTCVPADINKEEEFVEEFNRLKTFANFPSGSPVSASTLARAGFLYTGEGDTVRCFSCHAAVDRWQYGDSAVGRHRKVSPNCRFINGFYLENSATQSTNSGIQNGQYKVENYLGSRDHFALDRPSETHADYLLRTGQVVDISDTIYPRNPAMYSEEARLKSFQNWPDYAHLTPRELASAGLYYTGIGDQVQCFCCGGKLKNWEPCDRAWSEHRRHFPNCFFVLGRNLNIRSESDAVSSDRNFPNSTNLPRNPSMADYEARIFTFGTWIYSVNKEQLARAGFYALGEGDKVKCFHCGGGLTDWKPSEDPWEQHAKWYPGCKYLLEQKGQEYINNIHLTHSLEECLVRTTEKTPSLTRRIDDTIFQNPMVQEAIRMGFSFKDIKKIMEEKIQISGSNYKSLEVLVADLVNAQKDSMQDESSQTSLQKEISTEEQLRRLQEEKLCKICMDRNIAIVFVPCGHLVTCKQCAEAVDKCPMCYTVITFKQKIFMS

Structures are written as SMILES. Where “and” joins values, the source holds several entries; their conditions need not be identical. Equal entries are not always repeated. Calls of active or inactive are those of the source. Unless noted, no rule for the calls is given here.

As to `CCCCCN1CC=CC23O[C@@H]4C=CCCOC(=O)C4[C@H]2C(=O)N(C(C)CO)[C@@H]3C1=O` (stereo not given in full), the z-score in assay [1] is -0.345 and -0.691; in assay [2] it was 0.94 and -0.707; in [3], -1.46 and -0.31; in [4], 0.737 and 0.402; in assay [5], 0.254 and -0.282; in assay [6], -0.473 and -1.11. The z-score was -0.354 (inactive) and -0.522 (inactive) in assay [7]; 0.861 and -0.0156 in [8]; -0.141 and 0.641 in assay [9]; 1.08 (inactive) and 0.713 (inactive) in assay [10]; 1.77 and 0.86 in assay [11]; -0.252 (inactive) and 1 (inactive) in assay [12]. Moreover, the z-score was 1.24 (inactive) and -0.0383 (inactive) in assay [13]; -0.193 (inactive) and 0.0683 (inactive) in assay [15]; -0.0686 (inactive) and 0.825 (inactive) in [16]; 0.213 (inactive) and 0.0972 (inactive) in assay [17]; -0.123 (inactive) and -0.105 (inactive) in assay [18]; 1.18 and -0.0579 in [19]. The composite z-score is -1.97 (inactive) and -0.391 (inactive) in [14]; 0.216 and -0.323 in assay [20].

`C=C[C@@H](C)[C@H](O)c1ccc(O)c2ccccc12`: the z-score in [1] is -0.529 and -0.709; in assay [2] it was -0.134 and 0.136; in assay [3], -0.988 and -0.789; in assay [4], -2.66 and -2.63; in [5], -0.808 and -0.695; in assay [6] it was -1.66 and -1.91. Moreover, the z-score in assay [7] was -1.42 (inactive) and -0.865 (inactive); in assay [8], -0.333 and -0.269; in assay [9], -0.52 and 0.331; in [10] it was -0.28 (inactive) and -0.0127 (inactive); in [11], 0.127 and 0.0729; in assay [12], -8.76 (active) and -8.55 (active). Besides, the z-score was -0.683 (inactive) and -0.737 (inactive) in assay [13]; 0.483 (inactive) and 0.79 (inactive) in assay [15]; -0.638 (inactive) and -0.599 (inactive) in assay [16]; 0.479 (inactive) and 0.435 (inactive) in assay [17]; 0.008 (inactive) and 0.189 (inactive) in [18]; -0.861 and -0.602 in assay [19]. Also, the composite z-score in assay [14] was -0.94 (inactive) and -0.709 (inactive); in [20], -0.0893 and 0.0773.

Take `CC(CO)N1C(=O)[C@@H]2C3C(=O)OCCC=C[C@H]3OC23C=CCN(Cn2nnc4ccccc42)C(=O)[C@@H]13` (stereo not given in full): the z-score in [1] is -0.515 and 0.432; in [2], -0.101 and 0.061; in assay [3] it was -0.562 and -0.713; in assay [4], 0.922 and -0.0987; in assay [5], -0.28 and 0.0829; in assay [6] it was -1.01 and -0.375. Moreover, the z-score in assay [7] was -0.259 (inactive) and -1.12 (inactive); in assay [8], 0.46 and -0.0108; in assay [9] it was 0.198 and -0.363; in [10], -0.116 (inactive) and 0.785 (inactive); in assay [11], 0.576 and 0.999; in [12] it was 0.771 (inactive) and 0.283 (inactive). For the same compound, the z-score was -0.415 (inactive) and -0.0046 (inactive) in assay [13]; 0.55 (inactive) and 0.798 (inactive) in assay [15]; 1.07 (inactive) and -0.995 (inactive) in assay [16]; -0.125 (inactive) and 0.0633 (inactive) in assay [17]; -0.214 (inactive) and -0.099 (inactive) in [18]; 0.0489 and -0.178 in [19]. In addition, the composite z-score is -4.99 (inactive) and -0.478 (inactive) in [14]; -0.0448 and -0.21 in assay [20].

For `CO[C@H]1COC(=O)CC=C[C@@H](C)COC(=O)[C@H](CCSC)NC(=O)CC=C[C@@H]1C`, the z-score in assay [1] is -0.875 and -0.577; in assay [2], 0.584 and 0.153; in assay [3], -0.442 and 0.338; in [4], 0.0739 and -0.242; in assay [5] it was -0.858 and 0.708; in assay [6], 0.755 and 0.535. The z-score is -0.153 (inactive) and 0.157 (inactive) in assay [7]; -0.688 and 0.358 in assay [8]; 0.588 and 1.85 in [9]; -0.8 (inactive) and 0.705 (inactive) in assay [10]; -0.591 and 0.597 in assay [11]; -0.92 (inactive) and -2.28 (inactive) in assay [12]. For the same compound, the z-score was -0.473 (inactive) and 1.67 (inactive) in assay [13]; 0.0821 (inactive) in assay [15]; -0.177 (inactive) and -0.642 (inactive) in assay [16]; 0.277 (inactive) and 0.719 (inactive) in assay [17]; -1.27 (inactive) and 0.0985 (inactive) in assay [18]; -0.0162 and 1 in assay [19]. Also, the composite z-score in [14] is 0.177 (inactive) and 0.0636 (inactive); in assay [20], 0.266 and 0.0623.

In the case of `CO[C@@H]1C=CCC(=O)N2CCC[C@H]2C(=O)OC[C@H](C)C(=O)OC[C@H]1C`, the z-score in assay [1] is 0.616; in assay [2], 0.345; in assay [3], 1.33; in assay [4], 0.383; in [5] it was -0.87; in assay [6] it was 0.872. Also, the z-score is 0.673 (inactive) in assay [7]; -0.0289 in [8]; 0.331 in [9]; 0.87 (inactive) in assay [10]; 0.445 in assay [11]; -0.774 (inactive) in assay [12]. Besides, the z-score is -0.694 (inactive) in [13]; -0.72 (inactive) in [15]; 0.134 (inactive) in assay [16]; 1.08 (inactive) in assay [17]; 0.858 (inactive) in assay [18]; 0.312 in assay [19]. Further, the composite z-score in assay [14] is 0.634 (inactive); in [20], 0.0595.

For the compound `C#CCCCON=C1C[C@@H](O)[C@@H](O)[C@@H]2[C@@H]3C(=O)N(C4CCCCC4)C(=O)[C@@H]3CC[C@H]12`, the z-score in assay [1] is -0.0446; in assay [2] it was -0.277; in assay [3] it was 1.15; in assay [4], 0.471; in [5], -0.584; in assay [6] it was 0.289. Further, the z-score in [7] was 0.201 (inactive); in assay [8] it was 0.515; in assay [9] it was -0.353; in assay [10] it was 0.108 (inactive); in assay [11], -0.477; in assay [12], -0.248 (inactive). The z-score is -2.78 (inactive) in assay [13]; -0.568 (inactive) in assay [15]; -0.126 (inactive) in assay [16]; 0.331 (inactive) in assay [17]; 0.771 (inactive) in assay [18]; -1.08 in assay [19]. The figures for the composite z-score in assay [14] and in assay [20] were -0.822 (inactive) and -0.0945, respectively.

For the compound `C=C[C@@H](OC)[C@H](O)c1ccc(OC)c(O)c1`, the z-score was -0.72 and 0.387 in [1]; 1.21 and 1.57 in assay [2]; -1.02 and 0.209 in assay [3]; -1.16 and 0.905 in assay [4]; -1.3 and 0.14 in [5]; -0.782 and 0.179 in assay [6]. The z-score is -1.44 (inactive) and 0.912 (inactive) in assay [7]; -0.205 and -0.346 in assay [8]; -0.297 and 1 in assay [9]; -0.693 (inactive) and 0.835 (inactive) in assay [10]; -0.246 and 0.49 in assay [11]; -1.28 (inactive) and -1.67 (inactive) in [12]. For the same compound, the z-score in [13] was -0.72 (inactive) and 0.989 (inactive); in [15], 0.152 (inactive); in assay [16], 0.119 (inactive) and -1.5 (inactive); in [17], -0.0985 (inactive) and 1.78 (inactive); in assay [18], -0.489 (inactive) and 1.38 (inactive); in assay [19], -1.04 and 0.51. The composite z-score was 0.229 (inactive) and -0.344 (inactive) in [14]; -0.319 and -0.148 in assay [20].
